From PubChem BioAssay (EPA / NIEHS)
Calls of active or inactive are those of the source. Rule for the calls: active = hit-call score of the fitted dose curve at least 0.9, where 1 is the maximum; inactive = score below 0.9.

assay: IUF_NPC2a_radial_glia_migration_72hr: Leibniz Research Institute for Environmental Medicine (IUF) 72-hour Neural Progenitor Cell Migration Assay for Radial Glia Migration (NPC2a) (AID 2284299)
Description: IUF_NPC2-5 is a cell-based, multiplexed assay that uses hNPC, a human primary neural progenitor cells, with measurements taken at 72 or 120 hours after chemical dosing in a 96-well plate. Human neural progenitor cells (hNPC) are generated from human fetal brain cortex at gestational week (GW) 16-19. In the neural progenitor cell migration and differentiation assay (NPC2-5), hNPCs grown as spheres are plated on an extracellular matrix and migrate and differentiate out of the sphere core. The processes radial glia migration, neuronal and oligodendrocyte migration as well as neuronal differentiation, neuronal morphology and oligodendrocyte differentiation are studied using automated phase contrast imaging and automated fluorescence imaging in combination with high content image analysis. In parallel, the cell viability is assessed using an alamar blue viability assay and the cytotoxicity using a lactate dehydrogenase dependent membrane integrity assay.IUF_NPC2a_radial glia_migration_72hr is one of 12 assay components measured from the IUF_NPC2-5 assay. The migration distance of radial glia at 72 hr is assessed in um from the edge of the sphere core to the edge of the migration area based on brightfield images of each well. Therefore, each plate is scanned using a high content imaging device. Images are exported and the migration distance is measured manually in four directions using ImageJ. The mean of four measures per well is used as raw data input.Data from the IUF_NPC2a_radial_glia_migration_72hr component was analyzed at the endpoint IUF_NPC2a_radial_glia_migration_72hr in the positive analysis fitting direction relative to DMSO as the negative control and baseline of activity. Using a type of migration reporter, gain or loss-of-signal activity can be used to understand developmental effects.
Culture protocol: After the cell expansion period the cells are cultured for up to four weeks in which they are passaged every week as described in 3.6. Between one to three days after passaging spheres at a size of 0.3 mm are picked for the test method. For the assessment of neural progenitor cell migration and differentiation, the spheres are plated on poly-D-lysine/laminin coated 96-well flat bottom plates in differentiation medium (N2) to initiate migration and differentiation. Thereby one 0.3 mm big sphere is plated in the middle of a well. The differentiation medium consists of DMEM and Ham's F12 at a ratio of 3 to 1 supplemented with 1% N2 and 1% penicillin and streptomycin. Within 5 days NPCs radially migrate out of the sphere core and differentiate into radial glia cells (nestin positive), neurons (TUBB3 positive), oligodendrocytes (O4 positive) and astrocytes (GFAP positive). Cultivation during the test method is performed at 37C and 5% CO2 at a ph of 7.2-7.6.Exposure: 0.3 mm big hNPC are plated in the already prepared test conditions. Exposure starts at day 0 of differentiation and is continued over five days of differentiation until the experiment is terminated. Cells are fed with fresh medium at day 3 of differentiation. Therefore, half of the test condition solution (e.g. solvent control or compound dilution) is replaced by freshly prepared test condition solution.Test Method: Migration distance and cytotoxicity is determined after 72 hours based on brightfield images of each well. The assay is terminated by the assessment of cell viability and cytotoxicity as well as cell fixation after 120 h. Immunocytochemistry is performed for Hoechst positive nuclei, TUBB3 positive neurons and O4 positive oligodendrocytes. On the ICC images, migration after 120 hours, neuronal and oligodendrocyte number, neuronal morphology and neuron/oligodendrocyte specific migration is assessed. immunocytochemical staining (ICC) generates an image for each sphere. The plates are scanned using an automated high content imaging device and all nuclei and their positions are determined automatically based on their intensity and size. […]

Row | Compound | AC50 | outcome
1 | CCC[CH2][Sn]([Cl])([CH2]CCC)[CH2]CCC | 0.386 µM (active) | 
2 | CCCCOC(=O)c1ccccc1C(=O)OCc1ccccc1 | 18.5 µM (active) | 
3 | COP(=S)(OC)SCN1C(=O)c2ccccc2C1=O |  | inactive
4 | CNC(=O)Oc1cccc2c1OC(C)(C)C2 |  | inactive
5 | COC(=O)Nc1nc2ccccc2[nH]1 | 8.09 µM (active) | 
6 | [O-][Cl+]O |  | inactive
7 | O=P(OCCCl)(OCCCl)OCCCl |  | inactive
8 | CC(C)(C)C(O)(CCc1ccc(Cl)cc1)Cn1cncn1 (stereo not given) |  | inactive
9 | OCCOCCO |  | inactive
10 | CC(C)COC(=O)c1ccccc1C(=O)OCC(C)C |  | inactive
